These results are taken from PubChem BioAssay (NCATS).

Results filed as inconclusive are left out. The source made the active and inactive calls. Unless noted, the call rests on the fitted dose curve; in most records, active means well fitted curve in the direction sought with a large enough effect; inconclusive means small, poorly fitted or top-dose-only effect, or another doubt; inactive means no such curve, though single readings can be large; an effect the other way counts as inactive or inconclusive.

In test [1] the target is Glucocorticoid receptor (Homo sapiens) (UniProt P04150). The test is described as follows: qHTS assay for small molecule agonists of glucocorticoid receptor signaling (AID 588532; active means well fitted curve in the direction sought with a large enough effect in the signal ratio, with a control signal flat; the % refers to the signal ratio;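 further: 100% = dexamethasone at 0.1 µM and 0% = DMSO only wells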). The note with it: HeLa MMTV-bla, beta-lactamase ratio, agonist, 18 h; stronger effect = higher value; percent of dexamethasone control, DMSO zero. In a few lines: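 Titration series, up to 92 uM, applied to GRE-bla HeLa cells for 18 h at 37 C. Detection by CCF4 FRET substrate after 2 h at RT.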
For orientation: In qHTS, concentration-response curves come from the screen itself.

Test [2] is described as follows: qHTS assay for small molecule antagonists of peroxisome proliferator-activated receptor delta signaling (AID 588535; active means well fitted inhibition curve with a large enough effect in the signal ratio, with a control signal flat, not every such curve was filed as active; the % refers to the signal ratio;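 on max response: cells co-treated with a PPAR-delta agonist as stimulator during compound exposure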). The note with it: HEK293T PPARd-UAS-bla, beta-lactamase FRET ratio, 18 h; 460 nm channel. In a few lines:
(§1)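 Reporter: UAS-bla under PPAR-delta response element, HEK293T host. Medium: 2% charcoal/dextran FBS. Dosing: titration, 18 hrs, 37 C. Detection: CCF4, 2 hrs RT, 405 ex/460 and 530 em.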

For test [3], the target named is Peroxisome proliferator-activated receptor delta (Homo sapiens) (UniProt Q03181). The test is described as above. The note with it: HEK293T PPARd-UAS-bla, beta-lactamase FRET ratio, 18 h; series mostly up to 76.7 µM. In a few lines: as §1
Test [4] has as its target Vitamin D3 receptor (Homo sapiens) (UniProt P11473). The test is described as follows: qHTS assay for small molecule antagonists of vitamin D receptor signaling (AID 588541; calls by dose curve;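 further: receptor activated by calcitriol during compound treatment; on the % scale 0 is the no-effect control and ±100 the full control effect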). The note with it: HEK293T VDR-UAS-bla, beta-lactamase ratio, antagonist mode; series mostly up to 76.7 µM. In a few lines:
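VDR-UAS-bla HEK293T cells (2000/well, 2% charcoal-stripped FBS) were treated with titrated compounds plus 1-alpha,25-dihydroxyvitamin D3 (50 nM or 3 nM final) for 16 h at 37 C. CCF4 beta-lactamase fluorescence was read; Hill fits gave IC50.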

The target is the same in test [5]. The test is described as follows: qHTS assay for small molecule agonists of vitamin D receptor signaling (AID 588543; calls by dose curve;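 further: 0% = DMSO basal and 100% = reference agonist control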). The note with it: HEK293T VDR-UAS-bla, beta-lactamase ratio, 16 h; series mostly up to 76.8 µM. In a few lines: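 qHTS in agonist mode: compound titrations stimulate a VDR-driven β-lactamase reporter in HEK293T cells over 16 h at 37 °C. Response normalized to 50 nM 1α,25-dihydroxyvitamin D3 = 100%, DMSO = 0%; Hill fitting gives EC50 and maximal response.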

A short description of test [6]: qHTS assay for small molecule agonists of retinoid X receptor alpha signaling (AID 588544). The note with it: HEK293T RXRa-UAS-bla, beta-lactamase reporter, 18 h; 530 nm emission.
A short description of test [7]: qHTS assay for small molecule antagonists of retinoid X receptor alpha signaling (AID 588546; active means well fitted inhibition curve with a large enough effect in the signal ratio, with a control signal flat, not every such curve was filed as active; the % refers to the signal ratio;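 further: cells stimulated with 9-cis-retinoic acid as agonist; on the % scale 0 is the no-effect control and ±100 the full control effect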). The note with it: HEK293T RXRa-UAS-bla, beta-lactamase ratio, antagonist mode; measured here: W530 green channel, cytotoxicity proxy. The procedure, abridged: (§2)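 Beta-lactamase reporter inhibition, read as CCF4 fluorescence ratio (ex 405, em 460/530 nm) after 2 h at RT. HEK293T UAS-bla cells, 2500/well, were stimulated with 9-cis-RA at 500 or 100 nM final alongside test compound for 18 h at 37 C.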

Test [8] addresses Retinoic acid receptor RXR-alpha (Homo sapiens) (UniProt P19793). The description is as above. The note with it: HEK293T RXRa-UAS-bla, beta-lactamase ratio, antagonist mode. The procedure, abridged: as §2
A short description of test [9]: qHTS assay for small molecule activators of the p53 signaling pathway (AID 651743; active means well fitted activation curve with a large enough effect in the signal ratio, not every such curve was filed as active; the % refers to the signal ratio; further: % of control where 0% means no effect). The note with it: HCT-116 p53RE-bla, beta-lactamase FRET ratio, 16 h; activation: stronger effect = higher value. The procedure, abridged: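 Cell-based beta-lactamase reporter (p53 response elements, HCT-116 background). After a 5-hour preincubation, cells received compound for 16 hours at 37 C; substrate development ran 2 hours at room temperature.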

Test [10] can be described thus: qHTS assay for environmental chemicals that activate the Aryl hydrocarbon Receptor (AhR) signaling pathway (AID 651777). Further: % of control where 0% means no effect; nearly all actives have a fitted effect of over 15% in size. The note with it: 1A2-DRE human hepatoma cells, luciferase, 24 h; activation: stronger effect = higher value. In a few lines: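 1A2-DRE human hepatoma reporter line; 1,200 cells/well; cmpd or DMSO 24 h, 37 C/5% CO2; One-Glo 30 min RT; luciferase lum.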
The nature of test [11]: qHTS assay for small molecule agonists of the antioxidant response element (ARE) signaling pathway measured by Nrf2-dependant transcriptional activity (AID 720636; active means well fitted curve in the direction sought with a large enough effect in the repeat runs; an effect the other way counts as inactive or inconclusive; further: % of control where 0% means no effect). The note with it: ARE-luc HepG2, Nrf2 luciferase reporter, 16 h; series mostly up to 92.4 µM. In a few lines: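 Cells: ARE-luc HepG2 with Nrf2-responsive luciferase. Medium contained 1% dialyzed FBS. Compound exposure lasted 16 hr at 37 C and 5% CO2, followed by ONE-Glo luciferase detection.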

The nature of test [12]: qHTS assay for small molecule agonists of the antioxidant response element (ARE) signaling pathway measured by Nrf2-dependant transcriptional activity - cell viability counter screen (AID 720653; active means well fitted curve in the direction sought with a large enough effect in the repeat runs; an effect the other way counts as inactive or inconclusive; further: on the % scale 0 is the no-effect control and ±100 the full control effect). The note with it: ARE-bla HepG2 viability, CellTiter-Glo ATP luminescence, 16 h; max response: stronger effect = lower value. The procedure, abridged:
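ARE-bla HepG2 cells (2,000/well) rested 5 hrs at 37C/5% CO2, then exposed to compounds in DMSO for 16 hrs. Viability was read in the same wells as intracellular ATP by luminescence, 30 min at room temperature after reagent addition.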

Test [13] in a line: qHTS assay for cell viability of HEK293 cells (AID 743288). Further: on the % scale 0 is the no-effect control and ±100 the full control effect; nearly all actives have a fitted effect of over 50% in size. The note with it: ATP luminescence (CellTiter-Glo), 18 h; max response: stronger effect = lower value. In a few lines:
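The Tox21 protocol used parental HEK293 cells treated for 18 h at 37 C with compounds delivered by pintool; ATP-coupled luminescence after 30 min at room temperature gave viability.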

Test [14] is described as follows: qHTS assay for cell viability of the p53RE-bla HCT-116 cell line (AID 743292). Further: on the % scale 0 is the no-effect control and ±100 the full control effect; nearly all actives have a fitted effect of over 55% in size. The note with it: p53RE-bla HCT-116 viability, ATP luminescence, 16 h; series mostly up to 95 µM. In a few lines:
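HCT-116 p53RE-bla cells seeded 4,000/well; 5 h at 37 C; compound (DMSO) added; 16 h at 37 C; CellTiter-Glo added, 30 min RT; luminescence read.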

Test [15] addresses Nuclear receptor subfamily 1 group I member 2 (Rattus norvegicus) (UniProt Q9R1A7). The test is described as follows: qHTS assay for small molecule activators of the rat pregnane X receptor (rPXR) signaling pathway (AID 651751; call rule not given here; further: 0% is about no effect). The note with it: rPXR reporter cells, luciferase (One-Glo), 24 h.
Test [16] can be described thus: qHTS assay for small molecule activators of the human pregnane X receptor (PXR) signaling pathway (AID 720659; call rule not given here; further: 0% is about no effect). The note with it: DPX-2 HepG2 CYP3A4-luciferase, 24 h; series mostly up to 92.3 µM.
For test [17], the target named is Peroxisome proliferator-activated receptor gamma (Homo sapiens) (UniProt P37231). The test is described as follows: qHTS assay for small molecule agonists of peroxisome proliferator-activated receptor gamma signaling (AID 588536; active means well fitted curve in the direction sought with a large enough effect in the signal ratio, with a control signal flat, not every such curve was filed as active; the % refers to the signal ratio;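 further: 0% = DMSO basal wells and 100% = rosiglitazone at 2 µM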). The note with it: HEK293 PPARg-UAS-bla, beta-lactamase ratio, 16 h, percent of rosiglitazone response, DMSO as zero; series mostly up to 76.7 µM. The procedure, abridged: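 PPAR-gamma-UAS-bla HEK293 cells in medium with 1% charcoal/dextran-treated FBS were exposed to compounds for 16 h at 37 C. Beta-lactamase activity was read with CCF4 substrate (405 nm excitation, 460/530 nm emission).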

Test [18] deals with Thyroid hormone receptor beta (Homo sapiens) (UniProt P10828). The test is described as follows: qHTS assay for small molecule agonists of thyroid hormone receptor beta signaling (AID 588545; calls by dose curve;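 further: 0% = DMSO only and 100% = 10 nM T3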). The note with it: TR-UAS-bla GripTite HEK 293, beta-lactamase ratio, agonist mode, 18 h; series mostly up to 76.7 µM. In a few lines: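 Compounds were tested as agonists in TR-UAS-bla-GripTite HEK 293 cells. After 18 hrs at 37 C, CCF4 substrate was added and fluorescence read after 2 hrs at room temperature.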

In test [19] the target is Peroxisome proliferator-activated receptor alpha (Homo sapiens) (UniProt Q07869). The test is described as follows: qHTS assay for small molecule agonists of the peroxisome proliferator-activated receptor alpha (PPARalpha) signaling pathway (AID 651778). Further: % of control where 0% means no effect. The note with it: PathHunter PPARalpha complementation, chemiluminescence, 6 h; max response: stronger effect = higher value. In a few lines: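 Cells plated at 2,000/well and held overnight at 37 C, 5% CO2, then compound added by pin tool for 6 hr; after PathHunter detection reagent and 60 min at room temperature, chemiluminescence from enzyme complementation was read.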

The target of test [20] is Thyroid hormone receptor beta (Homo sapiens) (UniProt P10828). The test is described as follows: qHTS assay for small molecule antagonists of thyroid hormone receptor beta signaling (AID 588547; active means well fitted inhibition curve with a large enough effect in the signal ratio, with a control signal flat, not every such curve was filed as active; the % refers to the signal ratio;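 further: cells stimulated with 0.4 nM T3 agonist during compound exposure; on the % scale 0 is the no-effect control and ±100 the full control effect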). The note with it: TR-UAS-bla HEK293, beta-lactamase ratio, antagonist mode, 18 h. In a few lines:
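TR-UAS-bla GripTite HEK293 cells in 2% charcoal/dextran FBS medium were preincubated 4 h at 37 C, given compound (0.59 nM to 92 uM) plus 0.4 nM T3 (final) for 18 h, then CCF4 for 2 h at RT; Hill fit gave IC50.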

Thyroid hormone receptor beta (Homo sapiens), sequence (P10828 whole entry, looked up): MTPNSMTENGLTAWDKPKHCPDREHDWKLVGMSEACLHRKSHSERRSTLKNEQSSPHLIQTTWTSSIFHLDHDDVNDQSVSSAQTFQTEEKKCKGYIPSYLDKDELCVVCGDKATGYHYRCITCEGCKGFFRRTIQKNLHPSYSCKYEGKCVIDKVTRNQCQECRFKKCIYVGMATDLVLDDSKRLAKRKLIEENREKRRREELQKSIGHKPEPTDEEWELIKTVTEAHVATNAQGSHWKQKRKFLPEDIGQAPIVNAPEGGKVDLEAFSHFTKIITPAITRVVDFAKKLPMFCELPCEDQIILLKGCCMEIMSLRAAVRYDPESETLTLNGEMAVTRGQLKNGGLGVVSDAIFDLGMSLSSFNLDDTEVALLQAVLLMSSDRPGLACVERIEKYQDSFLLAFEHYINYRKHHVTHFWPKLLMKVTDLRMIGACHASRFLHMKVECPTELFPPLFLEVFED
Retinoic acid receptor RXR-alpha (Homo sapiens), sequence (P19793 whole entry, looked up): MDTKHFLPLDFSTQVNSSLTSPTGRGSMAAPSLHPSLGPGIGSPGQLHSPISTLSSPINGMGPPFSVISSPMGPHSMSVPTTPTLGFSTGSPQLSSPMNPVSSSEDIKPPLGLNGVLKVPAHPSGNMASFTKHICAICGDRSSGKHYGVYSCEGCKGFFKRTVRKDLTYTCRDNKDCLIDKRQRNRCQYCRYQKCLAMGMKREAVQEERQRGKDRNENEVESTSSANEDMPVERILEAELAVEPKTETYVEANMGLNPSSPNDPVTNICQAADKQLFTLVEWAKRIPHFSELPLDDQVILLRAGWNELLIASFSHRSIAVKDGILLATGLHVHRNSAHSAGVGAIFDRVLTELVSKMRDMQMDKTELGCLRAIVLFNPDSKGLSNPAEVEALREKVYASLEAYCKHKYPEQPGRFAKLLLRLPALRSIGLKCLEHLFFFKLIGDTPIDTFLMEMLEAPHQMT
Nuclear receptor subfamily 1 group I member 2 (Rattus norvegicus), sequence (Q9R1A7 whole entry, looked up): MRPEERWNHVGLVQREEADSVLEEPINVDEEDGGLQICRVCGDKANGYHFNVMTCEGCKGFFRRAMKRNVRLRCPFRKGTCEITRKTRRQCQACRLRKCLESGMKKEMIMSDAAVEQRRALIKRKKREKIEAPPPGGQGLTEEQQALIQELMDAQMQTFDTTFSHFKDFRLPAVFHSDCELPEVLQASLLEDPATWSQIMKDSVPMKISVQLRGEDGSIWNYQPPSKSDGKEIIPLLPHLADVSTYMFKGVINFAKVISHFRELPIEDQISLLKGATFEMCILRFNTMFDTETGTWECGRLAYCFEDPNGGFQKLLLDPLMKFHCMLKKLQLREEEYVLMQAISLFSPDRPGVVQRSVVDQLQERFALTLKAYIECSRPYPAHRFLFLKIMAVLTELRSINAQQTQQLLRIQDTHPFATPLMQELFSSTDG
Vitamin D3 receptor (Homo sapiens), sequence (P11473 whole entry, looked up): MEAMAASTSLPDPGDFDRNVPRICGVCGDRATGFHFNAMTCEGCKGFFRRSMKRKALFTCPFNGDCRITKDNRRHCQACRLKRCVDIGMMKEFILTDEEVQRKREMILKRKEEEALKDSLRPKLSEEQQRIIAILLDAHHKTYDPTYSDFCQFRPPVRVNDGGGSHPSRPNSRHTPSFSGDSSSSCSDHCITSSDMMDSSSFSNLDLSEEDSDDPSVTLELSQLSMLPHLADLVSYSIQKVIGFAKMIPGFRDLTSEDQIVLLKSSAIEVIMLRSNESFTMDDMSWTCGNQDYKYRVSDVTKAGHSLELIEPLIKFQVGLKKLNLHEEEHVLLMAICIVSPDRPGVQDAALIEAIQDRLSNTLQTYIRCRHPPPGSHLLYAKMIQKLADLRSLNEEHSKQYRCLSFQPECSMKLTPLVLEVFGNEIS
Peroxisome proliferator-activated receptor delta (Homo sapiens), sequence (Q03181 whole entry, looked up): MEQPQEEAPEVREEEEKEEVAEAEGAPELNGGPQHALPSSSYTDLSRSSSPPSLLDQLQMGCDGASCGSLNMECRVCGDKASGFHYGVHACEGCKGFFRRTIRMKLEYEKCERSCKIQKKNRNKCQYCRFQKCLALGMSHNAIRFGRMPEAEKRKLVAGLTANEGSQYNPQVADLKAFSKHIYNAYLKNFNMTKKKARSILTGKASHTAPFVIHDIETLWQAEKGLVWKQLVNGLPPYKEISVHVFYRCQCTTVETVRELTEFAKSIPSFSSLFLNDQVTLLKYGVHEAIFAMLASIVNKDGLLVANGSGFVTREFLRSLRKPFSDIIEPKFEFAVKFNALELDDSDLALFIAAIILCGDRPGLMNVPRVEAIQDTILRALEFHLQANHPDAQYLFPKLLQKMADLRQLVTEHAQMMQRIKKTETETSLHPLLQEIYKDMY
Peroxisome proliferator-activated receptor alpha (Homo sapiens), sequence (Q07869 whole entry, looked up): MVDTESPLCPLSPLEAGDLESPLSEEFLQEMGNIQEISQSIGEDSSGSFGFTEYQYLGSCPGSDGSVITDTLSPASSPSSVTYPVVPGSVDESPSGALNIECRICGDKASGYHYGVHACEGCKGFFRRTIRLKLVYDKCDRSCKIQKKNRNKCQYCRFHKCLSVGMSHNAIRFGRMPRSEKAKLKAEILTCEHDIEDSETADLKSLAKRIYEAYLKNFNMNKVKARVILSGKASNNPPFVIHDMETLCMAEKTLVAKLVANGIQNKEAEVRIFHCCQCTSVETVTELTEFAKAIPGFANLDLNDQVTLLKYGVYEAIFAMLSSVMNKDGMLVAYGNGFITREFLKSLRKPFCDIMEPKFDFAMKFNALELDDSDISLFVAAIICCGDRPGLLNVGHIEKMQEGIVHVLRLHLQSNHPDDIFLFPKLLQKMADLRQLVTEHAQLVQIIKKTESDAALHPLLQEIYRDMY
Glucocorticoid receptor (Homo sapiens), sequence (P04150 whole entry, looked up): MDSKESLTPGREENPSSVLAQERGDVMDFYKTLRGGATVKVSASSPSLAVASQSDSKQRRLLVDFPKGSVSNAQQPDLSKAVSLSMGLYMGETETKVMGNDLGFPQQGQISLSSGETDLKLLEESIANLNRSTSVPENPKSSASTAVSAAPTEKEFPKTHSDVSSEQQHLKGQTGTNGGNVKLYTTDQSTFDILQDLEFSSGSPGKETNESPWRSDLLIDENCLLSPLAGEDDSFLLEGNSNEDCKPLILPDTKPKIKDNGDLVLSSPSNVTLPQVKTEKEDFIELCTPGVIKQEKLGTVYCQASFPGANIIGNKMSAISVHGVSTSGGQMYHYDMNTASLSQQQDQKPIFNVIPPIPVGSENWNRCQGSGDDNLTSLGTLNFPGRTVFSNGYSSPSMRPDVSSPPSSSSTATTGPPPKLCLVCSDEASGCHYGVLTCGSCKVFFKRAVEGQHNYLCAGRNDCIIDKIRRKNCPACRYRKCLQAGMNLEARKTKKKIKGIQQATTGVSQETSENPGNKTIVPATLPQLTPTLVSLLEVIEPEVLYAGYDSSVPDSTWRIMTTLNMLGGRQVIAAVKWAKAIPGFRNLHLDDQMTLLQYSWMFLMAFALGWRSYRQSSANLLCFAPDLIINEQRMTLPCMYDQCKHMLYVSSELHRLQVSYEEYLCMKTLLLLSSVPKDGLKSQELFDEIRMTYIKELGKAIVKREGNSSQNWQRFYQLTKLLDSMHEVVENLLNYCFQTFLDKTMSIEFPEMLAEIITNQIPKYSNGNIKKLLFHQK
Peroxisome proliferator-activated receptor gamma (Homo sapiens), sequence (P37231 whole entry, looked up): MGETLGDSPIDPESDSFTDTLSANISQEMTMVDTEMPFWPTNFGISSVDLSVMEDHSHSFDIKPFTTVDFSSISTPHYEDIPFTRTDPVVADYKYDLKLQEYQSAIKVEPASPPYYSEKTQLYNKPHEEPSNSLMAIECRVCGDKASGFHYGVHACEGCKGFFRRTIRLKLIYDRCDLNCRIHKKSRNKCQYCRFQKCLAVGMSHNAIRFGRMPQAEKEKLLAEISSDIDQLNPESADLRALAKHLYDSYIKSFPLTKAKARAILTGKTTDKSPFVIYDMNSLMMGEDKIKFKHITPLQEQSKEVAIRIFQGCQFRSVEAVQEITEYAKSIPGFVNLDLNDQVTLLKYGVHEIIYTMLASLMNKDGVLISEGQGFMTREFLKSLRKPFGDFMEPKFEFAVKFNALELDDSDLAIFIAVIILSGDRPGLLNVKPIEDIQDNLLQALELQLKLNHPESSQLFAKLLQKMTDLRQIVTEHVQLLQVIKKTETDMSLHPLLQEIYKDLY

Turning to `O=C=NC1CCC(CC2CCC(N=C=O)CC2)CC1` (centres undefined), the activation in test [1] is -3.36% (inactive); in test [9] it was -0.886% (inactive); in test [10], 0.629% (inactive). The max response was 20.7% in test [2]; -11% in test [6]; -7.15% in [7]; -13.6% (inactive) in test [8]; -1.04% (inactive) in test [12]; -9.19% (inactive) in test [13]. The max response in test [15] is -1.91% (inactive). In addition, the Potency result in test [3], in test [4], in test [11] and in test [14] was “inactive” each time. The result in test [5] and in [16] was inactive.
As for `C=CCCCCCCCCCC`, the values for the activation in test [1], in test [9] and in test [10] were -14.2% (inactive), -0.565% (inactive) and -1.31% (inactive), respectively. In addition, the max response in test [2] is -16.2%; in test [6], -13.8%; in test [7], -3.33%; in test [8], 2.09% (inactive); in test [19], -0.224% (inactive); in test [12], -1.98% (inactive). The values for the max response in test [13] and in [15] were -2.08% (inactive) and -5.04% (inactive), respectively. Also, the Potency entry in test [3], in test [18], in [11] and in test [14] was “inactive” throughout. Also, the result in test [17] and in test [16] was inactive.
`CCCCCCCCCCCCCCN(C)C`: the activation in test [1] is 12.5% (inactive); in test [9], 5.52% (inactive); in test [10] it was 1.73% (inactive). Further, the outcome in test [17] and in [16] was inactive. The Potency result in [4], in test [18], in test [11] and in [14] was “inactive” in each case. In addition, the max response in [6] was -17%; in test [7], -0.764%; in test [8] it was -14.8% (inactive); in [19], -1.88% (inactive); in test [12], -6.77% (inactive); in [13], -20.2% (inactive). The max response in [15] was -1.42% (inactive).
Consider `CCOC(=O)C(C)Oc1ccc(Oc2nc3ccc(Cl)cc3o2)cc1` (centres undefined), for which the activation in test [1] is 19.6% (inactive); in [9] it was -9.4% (inactive); in test [10], 0.871% (inactive). Also, the max response in [2] is -2.48%; in test [6], 11.3%; in [19] it was 26% (inactive); in test [12] it was 6.64% (inactive); in [13] it was 2.68% (inactive); in test [15] it was -9.57% (inactive). For the same compound, in test [3], the Potency entry was “inactive”. The outcome in test [5] and in test [16] was inactive.
`CC(C)(N=C=O)c1cccc(C(C)(C)N=C=O)c1`: the values for the activation in [1] and in [10] were 9.9% (inactive) and 0.551% (inactive), respectively. Also, the max response is 9.94% in [2]; 8.92% in test [6]; -4.03% in test [7]; -29.1% (inactive) in test [8]; -1.39% (inactive) in test [19]; -5.26% (inactive) in test [12]. Moreover, the max response in [13] was -12% (inactive); in [15], 4.49% (inactive). For the same compound, the Potency entry in test [3], in test [18], in test [11] and in [14] was “inactive” throughout. Also, the result in [17] and in test [5] was inactive. Also, in test [20], the activity change % (negative = inhibition) was -9.67% (inactive).
Regarding `CC(C)CC(C)(O)C#CC(C)(O)CC(C)C` (centres undefined), the activation is 4.46% (inactive) in [1], 1.9% (inactive) in [9] and 0.133% (inactive) in test [10]. Besides, the result in [17] and in [5] was inactive. Further, the Potency entry in test [4], in [18], in test [11] and in [14] was “inactive” each time. Moreover, the max response in [6] is 10.7%; in test [7], -0.0198%; in [8] it was -21.9% (inactive); in test [19], -1.54% (inactive); in [12] it was -3.69% (inactive); in test [13], -6.63% (inactive). Further, the activity change % (negative = inhibition) in test [20] is 20.8% (inactive).
